Screening data: PubChem, several laboratories
Only some compounds are listed: those with a hit (about 13% of all), similar ones and a draw of the others.
CHOP inhibitor – blocks CHOP induction under ER stress; CHO-K1 CHOP-promoter luciferase, tunicamycin-induced, 15-18 h; inhibition, % at 10 µM; 220,000 tested, 3.8% active;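 active = compounds that reduced the stress-induced luciferase reporter signal by more than about 70% of percent inhibition, limit read from the data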
RAM inhibit – inhibitors of the yeast RAM network | AID 868 | inhibition, % at 50 µM | S. cerevisiae dse1pr::URA3 reporter, 5-FOA growth OD615, 2 d; analog-sensitive cbk1-as2 kinase mutant strain | 190,000 tested, 1.8% active;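 active = inhibition above a set limit, 3 SD over mean compound inhibition, cut at about 8.4% in these data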;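 also: inhibition rescues growth on 5-FOA so higher OD means more RAM inhibition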
WT yeast gro inh – growth inhibition of WT yeast, mitochondrial fusion screen. mitochondrial fusion phenotypic screen, WT strain. inhibition, % at 10 µM. 190,000 tested, 2.1% active; in the data active = inhibition above about 58%; tested in S. cerevisiae
Lmaj promast – reduces viability of Leishmania major promastigotes | resazurin fluorescence viability | inhibition, % at 10 µM | 200,000 tested, 9% active; in the data active = inhibition above about 50%;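 also: promastigotes grown with compound for 44 hours at 28 °C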
A number is an active result; - = inactive; . = not tested or not shown.

SMILES	CHOP inhibitor	RAM inhibit	WT yeast gro inh	Lmaj promast
Cc1ncc([N+](=O)[O-])n1Cc1ccc(Br)cc1	-	-	-	91
CCc1ccc(S(=O)(=O)/N=C2\C=CC(=O)c3ccccc32)cc1	-	-	-	93
Cc1ccccc1C(=O)NC1CCN(Cc2ccccc2)CC1	-	-	-	85
COc1ccc(N(CC(=O)NCc2cccs2)S(=O)(=O)c2c(C)n[nH]c2C)cc1	-	-	-	-
COc1ccc(CCN2C(=NC(=O)CC(C)C)SC3CS(=O)(=O)CC32)cc1OC (stereo unspecified)	-	.	.	.
O=C1CCC(=O)N1c1ccc(NCc2ccccc2Cl)c([N+](=O)[O-])c1	-	-	-	67
COc1ccc(C(=O)Nc2ccc(Cl)cc2C(=O)NCCN2CCOCC2)cc1	-	-	71	-
CN1CCN(CC(C)(C)NS(=O)(=O)c2ccc(Cl)cc2)CC1	-	-	-	94
Cc1cccc(NC(=O)c2ccc(COc3ccc(Cl)cc3Cl)o2)n1	-	-	60	-
CCN(CC(=O)Nc1ccc2c(c1)CCC2)Cc1nc2ccccc2c(=O)[nH]1	71	-	-	-
O=C(N1CCOCC1)N1CCN(c2nc(-c3ccccc3)cs2)CC1	-	-	-	-
CCCCC(=O)Nc1ccc(NC(=O)c2ccccc2[N+](=O)[O-])cc1OC	-	-	-	-
Cc1c(Cl)cccc1NC(=S)NCCc1ccc(C(F)(F)F)cc1	-	-	81	-
CC1(C)C(C=C(Cl)Cl)C1C(=O)N1CCN(Cc2ccccc2)CC1 (stereo unspecified)	-	-	-	-
COc1ccccc1-c1cc(C(F)(F)F)nc(NCc2ccco2)n1	-	-	60	-
Cc1ccc(C)c(N(CC(=O)N/N=C/c2ccc(-c3ccc([N+](=O)[O-])cc3)o2)S(=O)(=O)c2ccccc2)c1	82	-	-	-
Cc1cc(N/N=C\c2ccccc2)nc(-c2ccccc2O)n1	-	-	-	74.2
OCCNc1nc(Nc2ccc(Br)cc2)nc2ccccc12	-	-	-	100
O=C(Cc1ccccc1)Nc1ccc(SC(F)F)cc1	-	-	-	-
C=CCOc1c(Br)cc(CNc2ccc3[nH]c(=O)[nH]c3c2)cc1OCC	-	-	-	-
COc1ccc(OC)c(C2C(C#N)=C(N)Oc3cc(N)ccc32)c1 (stereo unspecified)	-	-	-	-
COc1ccc(NC(=O)Nc2ccccc2F)c(C)c1	-	-	-	-
CCCc1ccc(C(=O)/C=C/N(C)C)cc1	-	-	-	-
Cc1cc(C)c2c(=O)n(CC(=O)N3CCC(N4CCCCC4)CC3)sc2n1	-	-	-	-
Clc1ccc(-c2csc(=Nc3cccnc3)n2CCCn2ccnc2)cc1Cl	-	-	-	98.6
SMILES	CHOP inhibitor	RAM inhibit	WT yeast gro inh	Lmaj promast
CC(=O)C1=C(C)NC(SCC(=O)c2ccc(F)cc2)=C(C#N)C1c1ccco1 (stereo unspecified)	-	-	-	-
COc1ccc(Cl)cc1C(=O)Nc1nnn(C)n1	-	-	-	-
Cc1ccc(C(=O)NNC(=S)NC(=O)COc2ccccc2)cc1	-	-	84	-
COc1ccccc1OCCCn1c(C)c(C#N)c2ccccc21	-	11	-	-
COc1nc(-c2ccccc2)ccc1-c1noc(-c2ccccc2)n1	-	11	-	-
CCCc1[nH]nc2c1C(c1ccsc1)C(C#N)=C(N)O2 (stereo unspecified)	-	-	-	-
COc1ccc(CCNC(=O)Cc2ccc([N+](=O)[O-])cc2)cc1OC	-	.	.	.
COc1cc(-c2nc3ccccc3c(=O)n2N)cc(OC)c1OC	-	-	-	-
CCCN(CCC)Cc1cc(=O)oc2cc3c(cc12)CCC3	-	.	.	.
Cc1cccc(Nc2nc(N)c([N+](=O)[O-])c(NCc3ccco3)n2)c1	96	-	-	-
O=C(NNC(=O)C1[C@H]2CCCC[C@@H]12)c1ccc(=O)oc1 (stereo partly specified)	-	.	.	.
Oc1cccc2cc3cccc(O)c3c(O)c12	-	-	-	-
Cc1ccccc1NC(=O)c1cc([N+](=O)[O-])ccc1NCCN1C(=O)CCC1=O	-	-	-	-
C#CCNC(=O)C1=C[C@H](C(C)(C)C)C[C@H](OCc2ccc(CO)cc2)O1	-	-	-	-
Cc1ccc(C(=O)OCC(=O)c2c[nH]c3ccccc23)cc1NC(=O)c1ccco1	-	-	-	69
COc1ccccc1NS(=O)(=O)c1cc(NC(=O)CCC2CCCC2)ccc1N1CCOCC1	-	-	-	99
Cc1cc(-c2csc(N)n2)c(C)n1C	-	-	-	-
O=C(NC(NC(=S)Nc1ccccc1Cl)C(Cl)(Cl)Cl)c1cccc(Cl)c1 (stereo unspecified)	87	9.4	-	-
CCOc1ccccc1NC(=O)C(OC(=O)c1ccc(N(C)C)cc1)c1ccccc1 (stereo unspecified)	-	-	-	-
CCN1C(=O)c2cccc3c(NC(=O)c4ccc(OC)c(OC)c4)ccc1c23	-	-	-	100
CCc1cc2cc3c(cc2nc1SCC(=O)Nc1cc(C)on1)OCO3	95.1	-	-	-
CC(=O)Nc1ccc(CN2CCCC(CO)(Cc3cccc(Cl)c3)C2)cc1 (stereo unspecified)	-	.	.	.
Cc1cccc(C)c1NC(=O)c1sccc1SCc1cccc(C(F)(F)F)c1	82.0	11.0	.	-
O=C(c1ccc(Cn2c(=S)[nH]c3cc4c(cc3c2=O)OCO4)cc1)N1CCN(c2ccccc2)CC1	-	-	-	-
CCOC(=O)NC(NCCc1ccccc1)(C(F)(F)F)C(F)(F)F	70	-	-	-
SMILES	CHOP inhibitor	RAM inhibit	WT yeast gro inh	Lmaj promast
O=C(Nc1ccc(S(=O)(=O)N2CCCC2)cc1)c1ccc(CN2CCc3ccccc3C2)cc1	70	-	-	90
CCNc1ccc(Br)cc(C(=O)/C=C/c2c(Cl)cccc2Cl)c1=O	-	-	-	100
CC(CCc1ccccc1)NC(=O)COC(=O)c1cccc2ccccc12 (stereo unspecified)	-	-	-	-
Cc1sc2nc(CN3CCCC3)nc(N3CCN(S(=O)(=O)c4cccs4)CC3)c2c1C	-	-	.	56
Cc1ccc(S(=O)(=O)Nc2ccccc2CNc2cccc(C)n2)cc1	-	-	-	-
O=C(CSc1nnc(-c2c[nH]c3ccccc23)n1CC1CCCO1)Nc1ccc2c(c1)OCCO2 (stereo unspecified)	-	-	-	-
Cc1ccc(N=C2NC(=O)/C(=C/c3cn(C)c4ccccc34)S2)cc1C	75.5	-	-	-
CCOC(=O)C1C(=O)C=C(c2ccc(Br)cc2)CC1c1ccco1 (stereo unspecified)	-	-	62.4	-
Brc1cccc(OCCn2ccnc2)c1	-	-	-	-
O=C(c1ccco1)N(CCC(c1ccccc1)c1ccco1)Cc1ccco1 (stereo unspecified)	-	8.8	-	-
O=C1CC2c3ccccc3C1C1C(=O)N(CCO)C(=O)C21 (stereo unspecified)	-	-	-	-
CCCC(=O)NC(c1ccc(OC)c(OC)c1)c1cc(Cl)c2cccnc2c1O (stereo unspecified)	-	-	-	98.6
Cc1cc(/C=C2/NC(=O)N(Cc3ccccc3F)C2=O)c(C)n1C(C)C	72	9.1	-	-
